Assay results as given in ChEMBL document CHEMBL3988442, “University of Dundee, Small-Polar-MMV Screening Library” (2021).
Several values for one entry are separate records, joined by “and”; a condition that tells them apart may be missing. Equal values may be shown once. The whole screen tested about 34,000 compounds, of which about 290 (0.85%) showed an effect of 50% or more. The sample as a whole holds a higher share of strong results than the screen did.

System: Plasmodium falciparum
Experiment: Plasmodium falciparum sporozoite viability assay
Format: functional, organism-based
Design: scale not given: in the data most compounds retested in dose-response had high values

SMILES | Percent Effect [%] | Percent Effect (10 mM as filed; unlikely as a test dose)
COc1cc(NC(=O)c2ccc(CN3CC[C@H](O)C3)cc2)cc(OC)c1 |  | 90.3% and 82.4%
CC(C)(C)n1cc(NCc2cscn2)cn1 | 16.3 | 
COCC(=O)N1CC(c2ccnc(Nc3ccc(C)cn3)n2)C1 |  | 0.1159% and 3.964% and -12.15%
c1csc(-c2noc(CN3CCc4c(ncn4C4CC4)C3)n2)c1 |  | 59.38% and 60.81%
CN(C)CCOCC1CN(Cc2ccc(F)cc2)Cc2nnn(C)c21.O=C(O)C(F)(F)F.O=C(O)C(F)(F)F (stereo unspecified) | 3.947 | 
O=C1C(NCc2nnc3n2CCCC3)CCCN1c1ccccc1 (stereo unspecified) | 6.53 | 
CCC1=N[C@@]2(CC[C@@H]3CN(Cc4ccc(Cl)cc4)C[C@@H]32)C(=O)N1C.O=C(O)C(F)(F)F | -5.486 | 
Cc1c[nH]nc1C1CN(Cc2cnn(-c3ccccc3C(=O)O)c2)C1 | -1.554 | 
Cn1cc(CN2CC[C@H](O)[C@@H]2Cc2ccncc2)cn1 | 14.17 | 
COC(=O)CSCc1noc(-c2ccc(Cl)cc2)n1 |  | 72.7% and 74.65%
c1ccc(-c2nc(CN3CCOC(Cn4cccn4)C3)cs2)cc1 (stereo unspecified) |  | -13.99% and -29.39%
CC(C)(C)n1ncc2c(=O)n(CC(=O)NCc3ccccc3)cnc21 |  | 92.95% and 84.04%
N#Cc1ccc(NCCC(=O)N2CCCc3ccccc32)nc1 | -11.08 | 
CCc1cnc(COc2ccc(OC3CCCCNC3=O)cc2)o1 (stereo unspecified) |  | -31.83% and -45%
CCN(C(=O)c1cnc(-c2ccc3c(c2)OCO3)s1)C1CC1 |  | -15.93% and -34.81%
COCc1cncc2c1CCN(C(=O)c1ccc(C#N)cc1)C2.O=C(O)C(F)(F)F | 7.706 | 

SMILES | Percent Effect [%] | Percent Effect (10 mM as filed; unlikely as a test dose)
Cc1cccc2sc(NC(=O)CN3CCCC(O)(CO)C3)nc12 (stereo unspecified) |  | -25.02% and -31.47%
c1cncc(-c2noc(CN3CCc4cncnc4C3)n2)c1 | 1.959 | 
Cc1nccn1CCCC(=O)N1CCCC(c2noc(C(C)C)n2)C1 (stereo unspecified) | 1.926 | 
CCCc1cc(CNC2CCN(c3nc4ccccc4s3)CC2)on1 |  | 84.7% and 90.12%
NC(=O)C1CCN(c2ccc3cc(Br)ccc3n2)C1 (stereo unspecified) |  | -42.56% and -39.12%
Cc1noc(C)c1C(=O)NCc1cccnc1N(C)C | 5.354 | 
Cc1cc(N2CCC(c3n[nH]c4nccnc34)CC2)ncn1 | 7.584 | 
Cl.Cl.O=C([C@H]1CCCN1)N1CC2(CCNCC2)c2cc(Cl)ccc21 | 12.41 | 
CN1CCC(CCc2ccnc(Nc3cnccn3)c2)CC1 | -4.215 | 
CCc1ncnc2c1CCN(CCOC)CC2.O=C(O)C(F)(F)F | 8.757 | 
CC(C)(C)c1cn2nc(N3CCCC(Cn4cncn4)C3)sc2n1 (stereo unspecified) |  | 61.38% and 60.13% and 50.37%
COc1cccc2ccn(CC(=O)NCC(C)C)c12 |  | 1.134% and -1.268%
CN(C)C(=O)CN1CCCC1c1nccnc1Nc1ccccn1 (stereo unspecified) | -3.467 | 
COC(=O)CNC(=O)Cn1ccc2cccc(OC)c21 |  | 53.7% and 45.8%
Cc1cs/c(=N/C(=O)c2csc(NCC(C)C)n2)[nH]1 |  | -15.12% and -26.88%
